Assay results as given in PubChem BioAssay AID1159580 (chemical genetic matrix, 2015).
Screen size: about 5,500 compounds; about 2,000 (36%) were called active. Roughly 18% stayed inconclusive and do not appear here. Rule as the data show it: active = normalized growth mostly below about 0.91 (no sharp cut-off); inconclusive = no clear call, values can overlap the other calls; inactive = mostly above about 0.92. This is one part of the list.

Assay: chemical genetic growth profiling, strain panel (AID 1159580);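 also: tested at 20 µM; growth read once vehicle control cultures reached saturation at 30 °C; 1 = growth at the plate median or of vehicle wells; lower values mean less growth of the strain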
Details: S. cerevisiae deletion strains, growth OD
[1] = locus YHR030C, strain SLT2, hits give low values
[2] = locus YHR079C, strain IRE1, hits give low values
[3] = locus YJL095W, strain BCK1, hits give low values
[4] = locus YJR066W, strain TOR1, hits give low values
[5] = locus YLR113W, strain HOG1, hits give low values
[6] = locus YNL183C, strain NPR1, hits give low values
[7] = locus YOR231W, strain MKK1, hits give low values
[8] = locus YPL256C, strain CLN2, hits give low values

Measured: normalized growth

CC(N)C(=O)NC(Cc1ccccc1)C(=O)O (stereo not given)
inactive: [1] 0.937 | [2] 0.952 | [3] 0.96 | [4] 0.886 | [5] 1.02 | [6] 0.89 | [7] 0.982 | [8] 0.925

O=C1C(=O)N(CN2CCc3c([nH]c4ccccc34)C2C(F)(F)F)c2ccc(F)cc21 (stereo not given)
active: [1] 0.329 | locus YKL101W, strain HSL1, hits give low values 0.711 | [5] 0.726 | [8] 0.471
inactive: locus YAR019C, strain CDC15, hits give low values 0.978 | locus YBL105C, strain PKC1, hits give low values 0.983 | locus YBR135W, strain CKS1, hits give low values 0.982 | locus YBR136W, strain MEC1, hits give low values 0.974 | locus YBR160W, strain CDC28, hits give low values 0.962 | locus YDL017W, strain CDC7, hits give low values 0.983 | locus YDL028C, strain MPS1, hits give low values 0.975 | locus YDL101C, strain DUN1, hits give low values 0.988 | locus YDL108W, strain KIN28, hits give low values 0.973 | locus YDL132W, strain cdc53, hits give low values 0.972 | locus YDL214C, strain PRR2, hits give low values 0.841 | locus YDR052C, strain DBF4, hits give low values 0.991 | locus YDR054C, strain cdc34, hits give low values 0.974 | locus YDR226W, strain ADK1, hits give low values 0.98 | locus YDR477W, strain SNF1, hits give low values 0.86 | locus YER123W, strain YCK3, hits give low values 0.692 | locus YER133W, strain GLC7, hits give low values 0.894 | locus YFL009W, strain cdc4, hits give low values 0.977 | locus YFL029C, strain CAK1, hits give low values 0.959 | locus YFR003C, strain YPI1, hits give low values 0.981 | locus YFR019W, strain FAB1, hits give low values 0.839 | locus YFR028C, strain CDC14, hits give low values 0.963 | locus YGR040W, strain KSS1, hits give low values 0.891 | locus YGR052W, strain FMP48, hits give low values 0.804 | locus YGR092W, strain DBF2, hits give low values 0.612 | [2] 0.667 | locus YHR082C, strain KSP1, hits give low values 0.614 | locus YHR205W, strain SCH9, hits give low values 0.795 | locus YIL147C, strain SLN1, hits give low values 0.982 | [3] 0.791 | locus YJL128C, strain PBS2, hits give low values 0.934 | locus YJL157C, strain FAR1, hits give low values 0.886 | locus YJR016C, strain ILV3, hits give low values 0.993 | locus YJR066W, strain TOR1 (second series), hits give low values 0.825 | [4] 0.784 | locus YKL048C, strain ELM1, hits give low values 0.879 | locus YKL067W, strain YNK1, hits give low values 0.865 | locus YKL193C, strain SDS22, hits give low values 0.972 | locus YKL203C, strain TOR2, hits give low values 0.934 | locus YLR133W, strain CKI1, hits give low values 0.836 | locus YLR403W, strain SFP1, hits give low values 0.942 | locus YML070W, strain DAK1, hits give low values 0.716 | locus YMR001C, strain CDC5, hits give low values 0.962 | locus YMR205C, strain PFK2 (second series), hits give low values 0.888 | locus YMR277W, strain FCP1, hits give low values 0.947 | locus YNL006W, strain LST8, hits give low values 0.982 | locus YNL020C, strain ARK1, hits give low values 0.741 | locus YNL161W, strain CBK1, hits give low values 0.979 | [6] 0.666 | locus YNL207W, strain RIO2, hits give low values 0.983 | locus YNL222W, strain SSU72, hits give low values 0.98 | locus YNL307C, strain MCK1 (second series), hits give low values 0.682 | locus YOL078W, strain AVO1, hits give low values 0.972 | locus YOL136C, strain PFK27, hits give low values 0.711 | locus YOR061W, strain CKA2, hits give low values 0.917 | locus YOR119C, strain RIO1, hits give low values 0.907 | [7] 0.8 | locus YOR329C, strain SCD5, hits give low values 0.994 | locus YPL031C, strain PHO85, hits give low values 0.82 | locus YPL153C, strain RAD53, hits give low values 0.74 | locus YPL204W, strain HRR25, hits give low values 0.798 | locus YPL209C, strain IPL1, hits give low values 0.987 | locus YPR025C, strain CCL1, hits give low values 0.993 | locus YPR106W, strain ISR1, hits give low values 0.978 | locus YPR111W, strain DBF20, hits give low values 0.969 | strain NNK1, hits give low values 0.981 | strain TSCII, hits give low values 0.958

C[N+](C)(C)CCCCCCCCCC[N+](C)(C)C
inactive: locus YAL013W, strain DEP1, hits give low values 1 | locus YAL040C, strain CLN3, hits give low values 1 | locus YCL061C, strain MRC1 (second series), hits give low values 1 | locus YDR150W, strain NUM1, hits give low values 0.989 | locus YDR363W, strain ESC2, hits give low values 1.02 | locus YER002W, strain NOP16, hits give low values 0.995 | locus YGR229C, strain SMI1, hits give low values 1.04 | [1] 0.973 | [2] 1.01 | [3] 1 | [4] 0.963 | [5] 1.01 | locus YMR307W, strain GAS1, hits give low values 0.998 | locus YNL175C, strain NOP13, hits give low values 1.01 | [6] 0.948 | locus YNL197C, strain WHI3, hits give low values 1.03 | locus YNL224C, strain SQS1, hits give low values 0.983 | locus YOR083W, strain WHI5 (second series), hits give low values 0.95 | [7] 0.995 | locus YPL055C, strain LGE1, hits give low values 1.02 | [8] 1.12
